# Most compounds without a hit are left out; they make up all but 2.1% or so of the library.
# FUS suppressor – FUS proteinopathy suppression in yeast | S. cerevisiae FUS-expressing, growth rescue, OD600, 24 h | Potency, µM (highest dose often 76.6 µM), hits mostly activators | 0.24% of 390,000 active;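 note: plate controls were DMSO vehicle for no effect and reference control for full effect; nearly all actives have a fitted effect of over 55% in size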
#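 Steps: raffinose overnight preculture; dilution to OD 0.005 in 2% galactose minimal medium; compound addition (concentration series); 24hr at 30C, 99% humidity; absorbance read at 600 nm.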
# aSyn yeast inh – alpha-synuclein toxicity inhibition in yeast. Yeast expressing alpha-synuclein, growth rescue, BacTiter-Glo, 24 h. Potency, µM (highest dose often 46.1 µM), for inactives: top-dose growth rescue (activation), actives largely listed as activators. 0.14% of 370,000 active; note: % of control where 0% means no effect; nearly all actives have a fitted effect of over 65% in size
#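 Galactose-induced alpha-syn yeast (OD600=0.02, raffinose-pregrown) + pinned cpd, 24 hr, 30 deg C; growth by BacTiter-Glo luminescence. Growth restoration scores as activation.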
# Abeta rescue – compounds reversing amyloid beta toxicity in yeast; Potency, µM (doses to about 46.1 µM), hits mostly activators; 0.063% of 410,000 active; AID 1347071; yeast expressing A-beta42, growth rescue, OD600, 48 h; response scale: 0% DMSO, 100% iron-clioquinol control; note: nearly all actives have a fitted effect of over 55% in size
#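 Yeast growth medium received pinned compounds, then yeast cells expressing toxic A-beta were added; plates incubated at 30 C for 48 hr. Growth read as absorbance at 600 nm, normalized to DMSO and equimolar FeCl3 plus clioquinol controls.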
# TDP43 rescue – rescues yeast growth from TDP-43 toxicity; AID 652104; TDP-43 expressing yeast growth rescue, BacTiter-Glo, 24 h; 1.8% of 410,000 active; Potency, µM (highest dose often 46.1 µM), for inactives: at the top dose growth rescue (activation), hits mostly activators; note: % of control where 0% means no effect; nearly all actives have a fitted effect of over 50% in size
#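 Cell-based yeast growth screen: TDP-43 expression induced in galactose, inoculum OD600=0.02 after raffinose pregrowth to mid-log. Read-out BacTiter-Glo luminescence at 24 hr, 30 deg C; inhibition of toxicity seen as signal increase.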
# * marks the source's active call; other numbers are inactive results; i = inactive; ? = inconclusive; nt = not tested or not shown; ! = not confirmed by another sample; [ ] = remark or other dose. Calls come from the whole dose curve; as a rule, active = well fitted curve in the direction sought with a large enough effect; inconclusive = small, poorly fitted or top-dose-only effect, or another doubt; inactive = no such curve, though single readings can be large; an effect the other way counts as inactive or inconclusive. Potency is the fitted concentration of half-maximal effect.
SMILES,FUS suppressor,aSyn yeast inh,Abeta rescue,TDP43 rescue
O=C(C1COc2ccccc2O1)N1CCN(c2ccccc2)CC1 (configuration not stated),i,0.7%,?,25.1µM*
CCOC(=O)[C@]12CCCC=C1N(CCCOC)C(=O)[C@@H]2CC(=O)NCCc1ccccc1OC,i,nt,nt,nt
O=S1(=O)CC(c2ccccc2)=NN=C(c2ccccc2)C1,i,0.6%,i,18.9%
C=CCOc1ccc(C=CC(=O)c2c(O)c(OC)c(OC)c(OC)c2OC)cc1,nt,13.5%,i,22.4µM*
O=C(NCc1ccc(F)c(F)c1)C1C2C=CC3(CN(Cc4ccccc4)C(=O)C13)O2 (configuration not stated),i,nt,nt,nt
CC1CN(c2nc(N(C)c3ccccc3)nc(N)c2[N+](=O)[O-])CC(C)O1 (configuration not stated),i,13.0%,i,2.0%
Cc1c(NC(=O)C(C)OC(=O)c2c3c(nc4ccccc24)CCC3)c(=O)n(-c2ccccc2)n1C (configuration not stated),22.4µM*,-4.1%,i,0.0%
CC(C)(C)OC(=O)n1cc(-c2ccccc2)c2c(-c3ccccc3)c(O)ccc21,i,nt,nt,nt
COC(=O)[C@]12C[C@H](CC(=O)N3CCN(C(=O)C4CC4)CC3)C(=O)N(CCc3ccc(OC)c(OC)c3)C1=C[C@H](C(C)C)O[C@@H]2C1CC1,i,nt,nt,nt
CC1(C)CCC(c2ccc(Cl)cc2)=C(CN2CCN(c3ccc(C(=O)NS(=O)(=O)c4ccc(N[C@H](CCN5CCOCC5)CSc5ccccc5)c(S(=O)(=O)C(F)(F)F)c4)cc3)CC2)C1,nt,-5.9%,nt,nt
C=CC[C@H](CC(=O)N(CCO)Cc1ccccc1)C(=O)N[C@H](COC(=O)[C@@H](CC=C)CC(=O)OC(C)(C)C)Cc1ccccc1,7.94µM*,-2.2%,i,-15.3%
COc1ccccc1CNC(=O)COc1ccc(Br)c(C)c1,i,15.1%,i,17.8µM*
Cc1nc2cc(C(=O)N3CCN(C(=O)C(Cl)Cl)CC3)ccc2n1C1CCCC1,i,nt,nt,nt
Cc1nn(C(=O)COc2ccc(Cl)cc2)c(C)c1Sc1ccccc1,i,nt,i,-0.4%
COc1ccc(-c2nc3scc(CCNS(=O)(=O)c4cccs4)n3n2)cc1,i,nt,i,25.1µM*
CCOC(=O)c1sc(NNC(=O)c2ccc(F)cc2)nc1C,i,?,?,14.1µM*
Cc1cc(C(=O)CCl)c(C)n1CCc1ccccc1,i,-11.3%,i,10µM*
Nc1cc(N2CCCC2)ccc1[N+](=O)[O-],i,2.2%,i,23.2%
CCN(CC)S(=O)(=O)c1ccc(Cl)c(NC(=O)COC(=O)c2ccc(O)cc2)c1,i,-1.7%,i,2.8%
COc1ccc2c(c1)-c1nc(NC(=O)c3ccco3)sc1CC2,nt,-15.0%,i,?
CCCCCC[C@H](CC)CN(C(=O)Oc1ccccc1)c1ccccc1,i,nt,nt,nt
COc1ccccc1-c1nc(-c2ccncc2)no1,i,nt,i,11.2µM*
CN1C(C(=O)N2CCc3ccccc3C2)=CC(c2ccc(F)cc2)=NS1(=O)=O,i,1.1%,i,12.6µM*
CCNc1ccc(/C=C2\C=Cc3ccccc32)cc1,nt,10.1%,nt,nt
O=C(Nc1cccc(Cl)c1)OCCN1CCCC12CCC(c1ccccc1)CC2 (configuration not stated),i,nt,nt,nt
SMILES,FUS suppressor,aSyn yeast inh,Abeta rescue,TDP43 rescue
COc1ccc(F)cc1S(=O)(=O)NCCc1csc2nc(-c3cccc(C)c3)nn12,?,nt,i,10.3%
CCn1c(=O)c2cc(C(=O)N3CCN(c4cccc(OC)c4)CC3)sc2c2ccccc21,?,nt,i,?
S=C(Nc1nc2c(s1)CCCC2)NC1CC1,i,1.9%,8.91µM*,26.4%
Cc1cccc(SCC(=O)Nc2ccc3c(c2)OCCO3)c1,i,23.4%,i,11.2µM*
C(=N/N1CCN(c2ccccc2)CC1)/c1ccco1,i,nt,nt,nt
Cc1cccc(C(=O)O/N=C(/c2ccccc2)c2ccncc2)c1,i,?,i,7.08µM*
CCOc1ccc(NC(=O)CN(c2ccccc2OCC)S(=O)(=O)c2ccccc2)cc1,i,nt,i,0.0%
CC1(C(=O)Nc2cccc(C(F)(F)F)c2)Cc2ccccc2C(=O)O1 (configuration not stated),i,nt,i,35.5µM*
CC(C)CC(COCc1ccc(Cl)cc1)N1CCN(C(=O)c2ccc(Cl)cc2Cl)CCC1=O (configuration not stated),?,?,i,25.1µM*
O=C(OC1CCCCC1)c1ccc(NC(=O)c2ccco2)cc1,i,-25.7%,i[9.22 µM],35.5µM*
CCC(C)[C@H](NC(=O)[C@H](CC(C)C)NC(=O)OC(C)(C)C)C(=O)N[C@@H](Cc1ccccc1)C(=O)OC (some centres not stated),i,nt,nt,nt
COc1ccc(OCc2nn3c(-c4ccco4)nnc3s2)cc1,?,5.9%,i,?
O=C(C1CCCN(S(=O)(=O)c2cccc3nonc23)C1)N1CCN(c2ccccc2Cl)CC1 (configuration not stated),i,24.5%,i,35.5µM*
C=CCN1C(=O)[C@@H](CC(=O)N2CCCCC2)[C@]2(C(=O)OC)CCCCC=C12,i,nt,nt,nt
C[C@@H]1COc2cc(Br)ccc2S(=O)(=O)N1Cc1cn(CCC2OCCCO2)nn1,i,nt,nt,nt
CC(=O)Oc1ccc(/C=C2/CCc3ccccc3C2=O)cc1,i,-29.6%,i,11.2µM*
CCn1c(SCc2nc(-c3ccccc3)no2)nnc1-c1cccs1,i,6.2%,i,12.6µM*
COC(=O)c1cccc(NC(=O)c2cccc([N+](=O)[O-])c2)c1,i,-0.4%,i,12.6µM*
COc1ccc(OC)c(CNC(=O)c2c(C)oc3ncn(CC(C)C)c(=O)c23)c1,i,nt,i,?
COc1ccc(Cl)cc1NC(=O)CN(C)C(=O)/C=C/c1ccco1,i,5.5%,i,28.2µM*
COC(=O)Oc1nsnc1N1CCOCC1,i,-40.1%,i,-12.0%
CCOc1ccc(NC(=O)C(C)n2c(=O)cc(C)c3c(C)nn(-c4ccccc4)c32)cc1 (configuration not stated),i,nt,i,11.8%
COc1ccc(CCNc2nc(-c3ccncc3)cs2)cc1OC,i,-6.3%,i,-13.9%
Cc1[nH]c2ccc(C(=O)N3CCN(c4ccccc4Cl)CC3)cc2c1C,i,17.8µM*,i,20µM*
O=C(c1cnn(-c2ccccc2)c1)c1cc(F)ccc1O,i,8.0%,i,10µM*
O=C(Nc1nnc(-c2ccc(Cl)cc2)o1)c1nc2ccccc2s1,i,17.8µM*,i,?
NNc1nc(-c2ccccc2)nc2sc3c(c12)CCCC3,i,-4.2%,i,-3.5%
COC(=O)c1ccccc1NC(=O)c1c(Br)cnn1C,i,1.0%,i,21.3%
CNc1cncc(-c2ccc(OC)c(OC)c2)n1,i,7.94µM*,i,-46.9%
C[C@H]1[C@@H](OC(=O)Nc2ccc(C(F)(F)F)cc2)CC[C@@]23CCCN2C(=O)CCC[C@@H]13,i,nt,nt,nt
